Hck-Nef inh: human Hck-Nef kinase inhibition. P08631. Recombinant Hck-YEEI plus Nef, Z-Lyte FRET kinase assay. inhibition, % at 20 µM. 0.68% of 220,000 active. AID 463187;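 active = Hck-Nef kinase inhibition above about 50%, limit read from the data; inactive = inhibition below that limit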
Mcl1 Bid PPI: disrupts binding of human Mcl-1 to Bid peptide. 0.97% of 220,000 active. AID 1021. TR-FRET Mcl-1/Bid-Dy647 peptide binding, 1536-well. inhibition, % at 21.7 µM;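 active = compounds that cut the binding signal by more than half at the single screening dose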;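 note: His-tagged Mcl-1 with europium anti-His antibody binding Bid BH3 peptide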
eIF4E 4G PPI: blocks eIF4E binding to eIF4G; TR-FRET eIF4E-eIF4GI(517-606) binding, 2 h; inhibition, % at 21.7 µM; 0.37% of 220,000 active;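 active = inhibition above about 30%, limit read from the data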
Mcl1 Noxa PPI: disrupts binding of human Mcl-1 to Noxa peptide | Q07820 | TR-FRET Mcl-1/Noxa peptide binding, 2 h | inhibition, % at 21.7 µM | 1.5% of 220,000 active | AID 1022;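 active = compounds that cut the protein-peptide binding signal by more than 50% relative to plate controls in a single-dose test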;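 note: His-tagged Mcl-1 with rhodamine Noxa BH3 peptide and terbium anti-His antibody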
Bim-Mcl-1: human Bim-Mcl-1 interaction inhibition; inhibition, % at 10 µM; 0.1% of 190,000 active; Bead-based flow cytometry, Bim peptide-Mcl-1 binding; AID 1009; in the data active = inhibition above about 40%
14-3-3 Bad PPI: disrupts binding of bovine 14-3-3 zeta to phospho-Bad peptide; P63103; 0.71% of 220,000 active; TR-FRET 14-3-3zeta/Dy647-pBad peptide displacement, 1 h; inhibition, % at 21.7 µM;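 active = inhibition above about 70%, limit read from the data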
Hck Nef conf: Hck-Nef kinase inhibition, confirmation; calls only at 10 µM; Recombinant Hck-YEEI:Nef, Z-Lyte FRET kinase assay; shares compounds with Hck-Nef inh; 28% of 1,300 active;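 active = average inhibition of at least 50%, with Z-scores no higher than 3 in both the phospho-tyrosine peptide and fluorescence counterscreens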
Large screens that a line does not name were inactive (follow-up assays come after a bar, where shown); [ ] = another dose, or the depositor's remark. Shown are actives, neighbours in structure and some others; about 3.5% of the full set was active somewhere.

CCN1CCN(Cc2ccc(NC(=O)c3ccc(C)c(NC(=O)N4CCNC4=O)c3)cc2C(F)(F)F)CC1	none (no result: Bim-Mcl-1)
CCc1ccc(/C=N/Nc2ncnc3nc[nH]c23)cc1	Hck-Nef inh 94.9 (no result: Bim-Mcl-1) | Hck Nef conf active
Cc1cccn2c(=O)c3cc(C#N)c(=NC(=O)c4cccs4)n(CCCOC(C)C)c3nc12	Hck-Nef inh 105.9 (no result: Bim-Mcl-1) | Hck Nef conf inactive
CNC(=S)N(Cc1ccccc1)Cc1cccnc1	none (no result: Bim-Mcl-1)
CCCNC(=O)c1cc2c3ccccc3n(C)c2s1	none
O=C(CSc1cccc[n+]1[O-])Nc1ccc(C(F)(F)F)cc1[N+](=O)[O-]	none
COc1ccc(C(=O)NCC(=O)OCc2csc(-c3ccccc3)n2)cc1	none
O=C(N=Nc1c(O)[nH]c2ccccc12)c1cc(NS(=O)(=O)c2cccs2)cc(NS(=O)(=O)c2cccs2)c1	Hck-Nef inh 88.1, Mcl1 Noxa PPI 56.6, 14-3-3 Bad PPI 80.0 | Hck Nef conf active
CC1=C(C(=O)OC(C)C)C(c2ccccc2)NC(=S)N1C (stereo not drawn)	none
CCCOCC1CC(CCc2nc(=S)[nH][nH]2)C(=O)O1 (stereo not drawn)	none
COc1ccccc1CN1CCN(C(=O)c2ccncc2)CC1	eIF4E 4G PPI 63, 14-3-3 Bad PPI 83
CCOc1ccc(S(=O)(=O)N2CCCCC2)c(C)c1C	Hck-Nef inh 82.8 | Hck Nef conf inactive
COc1cc(-c2ccc(Nc3ccccc3C(=O)O)c(OC)c2)ccc1Nc1ccccc1C(=O)O	Hck-Nef inh 94.1, Mcl1 Bid PPI 97.5, eIF4E 4G PPI 77.8, Mcl1 Noxa PPI 105.3, 14-3-3 Bad PPI 97.0 (no result: Bim-Mcl-1) | Hck Nef conf active
O=C(COc1ccccc1)N(Cc1cccs1)C1CCS(=O)(=O)C1 (stereo not drawn)	none (no result: Bim-Mcl-1)
COc1ccc2sc3ccccc3c(=O)c2c1	none
NCCCCCC(=O)N/N=C/c1coc2ccccc2c1=O	Hck-Nef inh 84 (no result: Bim-Mcl-1) | Hck Nef conf active
CC(NS(=O)(=O)c1ccc(OCC(=O)Nc2cccc([N+](=O)[O-])c2)cc1)c1ccccc1 (stereo not drawn)	none
COc1cc(NC(=O)c2cc(C)nc3ccccc23)cc(OC)c1OC	none
CCCCN(C)C(=O)C1CCN(CCCc2ccccc2)CC1	14-3-3 Bad PPI 79.6
O=C(CN1CC[n+]2c(-c3cccs3)csc21)c1ccc(-c2ccccc2)cc1	Hck-Nef inh 142.9 | Hck Nef conf active
Cc1ccc(S(=O)(=O)NCC(c2ccco2)N2CCOCC2)cc1 (stereo not drawn)	none
CCc1nn(-c2ccccc2)c(=S)c2ccccc12	none
CCN1/C(=C/C=C/c2oc3ccc4ccccc4c3[n+]2CC)Oc2ccc3ccccc3c21	Mcl1 Bid PPI 89, 14-3-3 Bad PPI 91
COc1ccc(/C=N/n2c(C)nc3c([nH]c4ccccc43)c2=O)cc1CN1CCCC(C)(C)C1	Hck-Nef inh 55.6 (no result: Bim-Mcl-1) | Hck Nef conf inactive
COc1cc(/C=C(/C#N)c2ccc(F)cc2)ccc1OCc1ccc(C(=O)O)o1	Hck-Nef inh 55 | Hck Nef conf active
CCOC(=O)C1CCCN(Cc2cccc(Cl)c2)C1 (stereo not drawn)	none
Cc1cc(=O)nc2c3ccccc3n(C(C)C(=O)NCCC(C)C)n12 (stereo not drawn)	none (no result: Bim-Mcl-1)
CCOC(=O)C1CCCN(Cc2ccc3c(c2)OCO3)C1 (stereo not drawn)	14-3-3 Bad PPI 75.1
O=C(O)c1ccc(N/N=C/c2ccc(OC(=O)c3cccc(Cl)c3)cc2)cc1	Hck-Nef inh 56, Mcl1 Noxa PPI 92 (no result: Bim-Mcl-1) | Hck Nef conf active
COc1cc2nc(Cl)nc(N3CCOCC3)c2cc1OC	Hck-Nef inh 69 | Hck Nef conf inactive
Cc1ccc(NC(=O)CSc2nc3ccccc3c3nc(CCn4cncc4C)nn23)c(C)c1	Hck-Nef inh 72.1 | Hck Nef conf inactive
O=C(N/N=C\c1ccc(F)cc1)c1ccc(Cn2cc(Br)c([N+](=O)[O-])n2)o1	Hck-Nef inh 62.2 | Hck Nef conf active
COCCNC(=O)CCC(=O)NNc1nc2ccccc2c2nc(-c3ccccc3)nn12	none
CC[n+]1ccc(C)c2cc(SC(F)(F)F)ccc21	Hck-Nef inh 72 | Hck Nef conf inactive
N/C(=N\OC(=O)c1csnn1)c1ccc(C(F)(F)F)cc1	none (no result: Bim-Mcl-1)
Cc1sc2ncnc(SCC(=O)Nc3nc(-c4ccc(F)c(F)c4)cs3)c2c1C	Hck-Nef inh 117 | Hck Nef conf inactive
O=C(N/N=C/c1cccc([N+](=O)[O-])c1)c1ccccc1-n1cccc1	Hck-Nef inh 58.1 | Hck Nef conf inactive
CCN1CCC(=NNC(=O)c2ccco2)CC1	none
COCCNc1nc(-c2cc(C)n(CCc3ccc(OC)cc3)c2C)cs1	Hck-Nef inh 50.7, Mcl1 Noxa PPI 57.0 | Hck Nef conf inactive
O=C1N=C(N2CCCC2C(=O)O)S/C1=C\c1ccco1 (stereo not drawn)	none
Cc1ccc(S(=O)(=O)c2cc3c(=O)n4ccccc4nc3n(Cc3ccco3)c2=N)cc1	Mcl1 Noxa PPI 72
Cc1ccc(C2=NC(=O)/C(=C/c3cc(O)c(O)c(Br)c3)S2)cc1	Hck-Nef inh 50.1, Mcl1 Noxa PPI 95.4 | Hck Nef conf active
CCOc1ccc(C2C(C(=O)Nc3ccc(F)cc3)=C(C)Nc3nc(CCCO)nn32)cc1 (stereo not drawn)	14-3-3 Bad PPI 77
CC(C)n1cnc2cc(NCc3ccco3)ccc21	Hck-Nef inh 78.6, Mcl1 Noxa PPI 52.0, 14-3-3 Bad PPI 70.4 | Hck Nef conf inactive
N#Cc1c(NC2CCCCC2)nc(-c2ccco2)c2c1CCCC2	none
CCc1sc(/C=C(/C#N)C(N)=S)cc1[N+](=O)[O-]	Hck-Nef inh 63 | Hck Nef conf inactive
CC(C)(C)c1ccc(C(=O)NCC(=O)OCc2ccc([N+](=O)[O-])cc2)cc1	none
Cn1cnc2c(N/N=C/c3cccs3)ncnc21	Hck-Nef inh 68 (no result: Bim-Mcl-1) | Hck Nef conf active
O=C(NCCN1CCOCC1)c1cc2n(n1)C(C(F)(F)F)CC(c1ccc(F)cc1)N2 (stereo not drawn)	none
CCC(OC(=O)c1nsc(Cl)c1Cl)C(=O)NC(C)(C)CC (stereo not drawn)	none
COc1cc(C=C(C(C)=O)C(C)=O)ccc1O	none
CC(NC(=O)CSc1ccccc1C(=O)O)C1CC2CCC1C2 (stereo not drawn)	none
COCC(=O)Nc1ccccc1C(=O)Nc1ccc(OC)cc1	none

Screening data: PubChem BioAssay, several laboratories
